# Records with an inconclusive call do not appear. Entries that show only a call come without a potency. The source made the active and inactive calls. Calls come from the whole dose curve; as a rule, active = well fitted curve in the direction sought with a large enough effect; inconclusive = small, poorly fitted or top-dose-only effect, or another doubt; inactive = no such curve, though single readings can be large; an effect the other way counts as inactive or inconclusive.
# Biological target: Transient receptor potential cation channel subfamily V member 1 (Homo sapiens) (UniProt Q8NER1)
# Test: HTS Assay for Compounds that Act as Enhancers of the Vanilloid Receptor 1 (AID 488979)
# Details: TRPV1-expressing cells, enhancer of channel activity, stimulated with capsaicin at EC20; series mostly up to 41.7 µM
# In short: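 Calcium influx kinetics via Fluo-8 (480/520 nm) in TRPV1-expressing cells, 2000/well cultured overnight at 35.5C. Compound-alone read 3 min (agonist phase), followed by EC20 capsaicin challenge for 2 min (enhancer phase).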
# Chain of Transient receptor potential cation channel subfamily V member 1 (Homo sapiens) (Q8NER1 whole entry, looked up): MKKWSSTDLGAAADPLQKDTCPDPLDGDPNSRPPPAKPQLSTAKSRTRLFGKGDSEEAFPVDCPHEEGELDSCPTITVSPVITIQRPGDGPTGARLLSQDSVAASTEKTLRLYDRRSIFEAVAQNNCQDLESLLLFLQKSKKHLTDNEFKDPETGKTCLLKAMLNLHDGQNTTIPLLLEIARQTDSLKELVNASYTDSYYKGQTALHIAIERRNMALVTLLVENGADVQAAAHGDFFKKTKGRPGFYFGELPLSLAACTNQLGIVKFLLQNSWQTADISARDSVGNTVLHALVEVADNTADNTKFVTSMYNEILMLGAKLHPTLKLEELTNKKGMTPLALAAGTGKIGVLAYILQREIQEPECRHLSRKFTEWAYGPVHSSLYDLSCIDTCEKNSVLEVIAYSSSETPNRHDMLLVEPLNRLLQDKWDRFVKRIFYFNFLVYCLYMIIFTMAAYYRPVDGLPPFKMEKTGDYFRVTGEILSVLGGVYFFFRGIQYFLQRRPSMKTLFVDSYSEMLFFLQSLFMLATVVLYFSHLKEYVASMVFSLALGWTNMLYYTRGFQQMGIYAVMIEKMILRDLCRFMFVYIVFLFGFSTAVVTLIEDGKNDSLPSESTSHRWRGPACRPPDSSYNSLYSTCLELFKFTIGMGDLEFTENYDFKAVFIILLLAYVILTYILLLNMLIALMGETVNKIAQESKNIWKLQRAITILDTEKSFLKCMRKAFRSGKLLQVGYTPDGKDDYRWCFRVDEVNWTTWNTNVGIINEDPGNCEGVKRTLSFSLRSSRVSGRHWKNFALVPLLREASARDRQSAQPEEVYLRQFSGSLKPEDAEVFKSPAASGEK
row,Structure (SMILES),outcome
1,O=C(NCCNCC(O)COc1ccc(O)cc1)N1CCOCC1 (stereo not given),inactive
2,O=c1[nH]c(=O)n([C@H]2C[C@H](O)[C@@H](CO)O2)cc1/C=C/Br,inactive
3,Cc1cc(C)c(NC(=O)C[C@H](CC(=O)O)c2cccc3ccccc23)c(C(=O)N2CCC3(CCCC3)CC2)c1,inactive
4,C[C@@](Cc1ccc(O)c(O)c1)(NN)C(=O)O,inactive
5,Oc1ccc(/C=C/c2cc(O)cc(O)c2)cc1,inactive

# Biological target: Thyrotropin receptor (Homo sapiens) (UniProt P16473)
# Test: qHTS Assay for Antagonists of the Thyroid Stimulating Hormone Receptor (AID 488980)
# Details: TSHR-expressing cells, cAMP antagonist read-out; series mostly up to 57.5 µM
# In short: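 Inhibition of cAMP raised by EC80 TSH (4 nM final) was read by HTRF, with lysate cAMP competing against cAMP-d2 for cryptate antibody after 30 min at room temperature. The cells were transfected HEK293 held in phosphodiesterase inhibitor RO 20-1724 at 70 uM.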
# Chain of Thyrotropin receptor (Homo sapiens) (P16473 whole entry, looked up): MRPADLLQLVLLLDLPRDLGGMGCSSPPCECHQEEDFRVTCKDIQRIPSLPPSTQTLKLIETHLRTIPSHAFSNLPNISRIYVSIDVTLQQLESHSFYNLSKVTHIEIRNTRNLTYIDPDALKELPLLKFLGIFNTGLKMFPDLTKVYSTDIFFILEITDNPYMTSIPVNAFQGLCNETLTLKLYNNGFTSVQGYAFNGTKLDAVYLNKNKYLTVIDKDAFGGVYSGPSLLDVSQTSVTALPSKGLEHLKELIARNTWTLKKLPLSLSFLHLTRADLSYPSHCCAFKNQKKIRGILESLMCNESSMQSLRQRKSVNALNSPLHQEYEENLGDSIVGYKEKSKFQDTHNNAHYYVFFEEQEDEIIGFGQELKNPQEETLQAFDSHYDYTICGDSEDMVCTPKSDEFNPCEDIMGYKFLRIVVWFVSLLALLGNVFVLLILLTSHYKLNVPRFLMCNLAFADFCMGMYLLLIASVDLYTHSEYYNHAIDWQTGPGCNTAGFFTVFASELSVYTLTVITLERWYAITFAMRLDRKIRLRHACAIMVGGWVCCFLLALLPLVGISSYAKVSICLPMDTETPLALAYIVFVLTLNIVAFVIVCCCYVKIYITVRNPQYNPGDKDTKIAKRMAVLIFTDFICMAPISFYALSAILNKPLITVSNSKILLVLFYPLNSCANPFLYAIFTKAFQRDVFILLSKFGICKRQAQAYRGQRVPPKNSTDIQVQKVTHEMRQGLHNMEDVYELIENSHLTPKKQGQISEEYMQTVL
row,Structure (SMILES),outcome
1,O=C(NCCNCC(O)COc1ccc(O)cc1)N1CCOCC1 (stereo not given),inactive
2,O=c1[nH]c(=O)n([C@H]2C[C@H](O)[C@@H](CO)O2)cc1/C=C/Br,inactive
3,Cc1cc(C)c(NC(=O)C[C@H](CC(=O)O)c2cccc3ccccc23)c(C(=O)N2CCC3(CCCC3)CC2)c1,inactive
4,C[C@@](Cc1ccc(O)c(O)c1)(NN)C(=O)O,inactive
5,Oc1ccc(/C=C/c2cc(O)cc(O)c2)cc1,inactive

# Biological target: ATP-dependent 6-phosphofructokinase (Trypanosoma brucei brucei) (UniProt O15648)
# Test: qHTS Assay to Find Inhibitors of T. brucei phosphofructokinase: hit validation (AID 492961);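 note: luminescence reports ADP formed as PFK phosphorylates fructose-6-phosphate with ATP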
# Details: T. brucei PFK, ADP-Glo luminescence; series mostly up to 51.4 µM
# In short: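 In this biochemical qHTS validation, titrated compounds were tested against 1.25 nM PFK with 0.1 mM ATP and 0.5 mM F6P. Percent activity came from controls lacking or containing enzyme.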
# Chain of ATP-dependent 6-phosphofructokinase (Trypanosoma brucei brucei) (O15648 whole entry, looked up): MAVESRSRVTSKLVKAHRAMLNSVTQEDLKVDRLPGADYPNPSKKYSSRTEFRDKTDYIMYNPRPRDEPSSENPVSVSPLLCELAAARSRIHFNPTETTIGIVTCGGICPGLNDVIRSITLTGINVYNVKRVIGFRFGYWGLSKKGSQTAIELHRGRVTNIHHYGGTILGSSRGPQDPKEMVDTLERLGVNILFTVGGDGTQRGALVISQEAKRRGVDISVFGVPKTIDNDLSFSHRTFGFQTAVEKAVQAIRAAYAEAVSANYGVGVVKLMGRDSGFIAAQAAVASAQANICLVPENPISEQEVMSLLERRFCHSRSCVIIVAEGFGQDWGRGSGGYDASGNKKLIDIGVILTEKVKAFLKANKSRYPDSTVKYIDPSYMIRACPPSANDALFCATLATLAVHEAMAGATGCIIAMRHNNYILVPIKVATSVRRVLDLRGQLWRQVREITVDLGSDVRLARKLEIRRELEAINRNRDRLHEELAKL
row,Structure (SMILES),Potency
1,C[C@H](N)C(=O)N[C@@H](C)P(=O)(O)O,inactive
2,CC(=O)[C@H]1CC[C@H]2[C@@H]3C=CC4=CC(=O)CC[C@@]4(C)[C@H]3CC[C@]12C,inactive
3,O=c1[nH]c(=O)n([C@H]2C[C@H](O)[C@@H](CO)O2)cc1/C=C/Br,inactive
4,CC(C)(Oc1ccc(C2CCCc3ccccc32)cc1)C(=O)O (stereo not given),inactive
5,O=P(O)(O)OC[C@H]1O[C@](O)(COP(=O)(O)O)[C@@H](O)[C@@H]1O,inactive
6,O=S(=O)(O)CCCS(=O)(=O)O,inactive
7,CCCCCc1ccc(C)cc1O,inactive
8,CC(C)Cc1ccc([C@@H](C)C(=O)NS(C)(=O)=O)cc1,inactive
9,O=C(CCCN1CCN2CCCC2C1)c1ccc(F)cc1 (stereo not given),inactive
10,CCN(CC)CCC(=O)N1c2ccccc2Sc2ccc(Cl)cc21,inactive
11,CC1=C(/C=C/C(C)=C/C=C/C(C)=C/C(=O)Oc2c(C)c(C)c3c(c2C)CC[C@@](C)(CCC[C@H](C)CCC[C@H](C)CCCC(C)C)O3)C(C)(C)CCC1,inactive
12,N#Cc1ccc2c(c1)N(CCCN1CCC(O)CC1)c1ccccc1S2,inactive
13,CC12CCC(C[N+](C)(CCC[N+](C)(C)C)C1)C2(C)C (stereo not given),inactive
14,CCOC(C)OCC,inactive
15,CC(C)O,inactive
16,CCC(Cc1c(I)cc(I)c(O)c1I)C(=O)O (stereo not given),inactive
17,CCCCC(CC)CCC(CC(C)C)OS(=O)(=O)O (stereo not given),inactive
18,CCCCCCOC(=O)c1cccnc1,inactive
19,COC(=O)C(CN)c1c[nH]c2ccc(OC)cc12 (stereo not given),inactive
20,C(=C\c1ccncc1)/c1ccccc1,inactive
21,O=P(O)(O)O,inactive
22,C[Se]CC[C@H](N)C(=O)O,inactive
23,CC(C)=CCC/C(C)=C/C=C/C(C)=C/C=C/C(C)=C/C=C/C=C(C)/C=C/C=C(C)/C=C/C=C(\C)CCC=C(C)C,inactive
24,Cn1c(O)c(N=NC(N)=S)c2ccccc21,inactive
25,C=Cc1ccc(S(=O)(=O)O)cc1,inactive
26,CCOC(=O)C1=C(COCCN)NC(C)=C(C(=O)OC)C1c1ccccc1Cl (stereo not given),inactive
27,COc1ccc(/C=C/C(=O)OCCC(C)C)cc1,inactive
28,CC(/C=C/C=C(\C)C(=O)O[C@@H]1O[C@H](CO[C@@H]2O[C@H](CO)[C@@H](O)[C@H](O)[C@H]2O)[C@@H](O)[C@H](O)[C@H]1O)=C\C=C\C=C(C)\C=C\C=C(/C)C(=O)O[C@@H]1O[C@H](CO[C@@H]2O[C@H](CO)[C@@H](O)[C@H](O)[C@H]2O)[C@@H](O)[C@H](O)[C@H]1O,inactive
29,COC1=C(OC)C(=O)C(C/C=C(\C)CC/C=C(\C)CC/C=C(\C)CC/C=C(\C)CC/C=C(\C)CC/C=C(\C)CC/C=C(\C)CC/C=C(\C)CC/C=C(\C)CCC=C(C)C)=C(C)C1=O,inactive
30,FC(F)(F)COCC(F)(F)F,inactive

# Source: PubChem BioAssay (NCATS)
